This is part of a sample that, as a whole, favours compounds with a hit. Of some 79,000 tested, about 15% had one in any assay. Unmarked numbers belong to inactive results. Active and inactive are the calls of the source. No stated cut-off is given here; in the data, active means growth inhibition above about 70%; inactive means the rest.

We go through ten compounds from PubChem BioAssay (NCI).

A short description of experiment [1]: NCI Yeast Anticancer Drug Screen. Data for the rad50 strain (AID 155).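 Further: 0% = growth of vehicle-only cultures of the same strain.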 Particulars: S. cerevisiae rad50 strain growth inhibition, active compounds read high. Summed up: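 Cells are treated with compound, grown, and their growth is then scored against vehicle-only cultures of the same repair-deficient yeast strain.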
Experiment [2] in a line: NCI Yeast Anticancer Drug Screen. Data for the mec2-1 strain (AID 157). Particulars: S. cerevisiae mec2-1 strain, active compounds read high. Summed up: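 Strain: mec2-1 (DNA repair/cell cycle alteration). Compound exposure, then growth measured; inhibition expressed relative to vehicle.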
Experiment [3] is described as follows: NCI Yeast Anticancer Drug Screen. Data for the sgs1 mgt1 strain (AID 161).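 Further: 0% = growth of cultures given vehicle only.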 Particulars: S. cerevisiae sgs1 mgt1 strain, active compounds read high. The gist of the method: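 Genetically altered yeast, compound exposure, growth inhibition relative to vehicle.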
The nature of experiment [4]: NCI Yeast Anticancer Drug Screen. Data for the cln2 rad14 strain (AID 165).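 Further: 0% = growth equal to vehicle treated cultures.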 Particulars: S. cerevisiae cln2 rad14 strain, active compounds read high. Summed up:
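Compounds are applied to the cln2 rad14 yeast strain, and growth is then compared with that of vehicle-treated cultures to give inhibition.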

Experiment [5] in a line: NCI Yeast Anticancer Drug Screen. Data for the bub3 strain (AID 167). Particulars: S. cerevisiae bub3 mutant strain, active compounds read high. Summed up: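 Part of a panel of yeast mutants defective in DNA damage repair or cell cycle regulation. Each strain is grown with compound, and inhibition is calculated relative to solvent-treated cultures.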
Experiment [6] in a line: NCI Yeast Anticancer Drug Screen. Data for the mlh1 rad18 strain (AID 175). Particulars: S. cerevisiae mlh1 rad18 strain growth inhibition, active compounds read high. The gist of the method:
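Read-out is yeast growth inhibition, calculated against vehicle-only controls. The compound was applied to a strain engineered with DNA damage repair alterations.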

Setting [7] is: at 5.0 µM (retest, dose inferred, filed as 0.5).
The mark [8] stands for this setting: at 50.0 µM (retest, dose inferred, filed as 5.0).

On to `CCCCOc1ccc(CN2CCOC2=O)cc1`, for which the growth inhibition in experiment [1] (setting [7]) is 3%; in experiment [1] (setting [8]), 8%; in experiment [1] (at 50.0 µM) it was 38.6%; in experiment [2] (setting [7]), 7%; in experiment [2] (setting [8]), 12%; in experiment [2] (at 50.0 µM) it was 17.8%. Also, the growth inhibition is 4% in experiment [3] (setting [7]); 4% in experiment [3] (setting [8]); 10.6% in experiment [3] (at 50.0 µM); 5% in experiment [4] (setting [7]); 9% in experiment [4] (setting [8]); 28.3% in experiment [4] (at 50.0 µM). The growth inhibition in experiment [5] (setting [7]) was 7%; in experiment [5] (setting [8]), 7%; in experiment [5] (at 50.0 µM), 6.3%; in experiment [6] (setting [7]), 0%; in experiment [6] (setting [8]), 3%; in experiment [6] (at 50.0 µM), 55.4%.
As for `O=C(Nc1ccccc1)OCCCCl`, the growth inhibition in experiment [1] (setting [7]) is -7%; in experiment [1] (setting [8]), -4%; in experiment [1] (at 50.0 µM) it was 9.1%; in experiment [2] (setting [7]), -7%; in experiment [2] (setting [8]) it was 1%; in experiment [2] (at 50.0 µM) it was -13.3%. In addition, the growth inhibition in experiment [3] (setting [7]) is -16%; in experiment [3] (setting [8]), 25%; in experiment [3] (at 50.0 µM) it was 30.6%; in experiment [4] (setting [7]), 25%; in experiment [4] (setting [8]), -7%; in experiment [4] (at 50.0 µM), 64.3%. Besides, the growth inhibition in experiment [5] (setting [7]) is -19%; in experiment [5] (setting [8]), -19%; in experiment [5] (at 50.0 µM), 7.3%; in experiment [6] (setting [7]), -23%; in experiment [6] (setting [8]), -8%; in experiment [6] (at 50.0 µM) it was 12.4%.
As for `Cc1cc(=O)n(C)c2c(C)cccc12`, the growth inhibition in experiment [1] (setting [7]) was -163%; in experiment [1] (setting [8]), -139%; in experiment [1] (at 50.0 µM), 12.9%; in experiment [2] (setting [7]), -47%; in experiment [2] (setting [8]) it was -47%; in experiment [2] (at 50.0 µM), 15.9%. The growth inhibition in experiment [3] (setting [7]) is -60%; in experiment [3] (setting [8]), -57%; in experiment [3] (at 50.0 µM) it was 12.4%; in experiment [4] (setting [7]), -56%; in experiment [4] (setting [8]), -50%; in experiment [4] (at 50.0 µM), 46.3%. Also, the growth inhibition is -73% in experiment [5] (setting [7]); -72% in experiment [5] (setting [8]); -2.85% in experiment [5] (at 50.0 µM); -145% in experiment [6] (setting [7]); -107% in experiment [6] (setting [8]); 10.2% in experiment [6] (at 50.0 µM).
As for `CC(C)(C)C1CCC(SCCO)CC1` (stereo not given), the growth inhibition in experiment [1] (setting [7]) was -22%; in experiment [1] (setting [8]) it was 98% (active); in experiment [1] (at 50.0 µM), 97.5% (active); in experiment [2] (setting [7]), -2%; in experiment [2] (setting [8]), 95% (active); in experiment [2] (at 50.0 µM), 91.9% (active). The growth inhibition in experiment [3] (setting [7]) was -3%; in experiment [3] (setting [8]), 98% (active); in experiment [3] (at 50.0 µM), 97.7% (active); in experiment [4] (setting [7]), -9%; in experiment [4] (setting [8]) it was 97% (active); in experiment [4] (at 50.0 µM), 90% (active). Moreover, the growth inhibition in experiment [5] (setting [7]) was -8%; in experiment [5] (setting [8]), 98% (active); in experiment [5] (at 50.0 µM), 95% (active); in experiment [6] (setting [7]), 14%; in experiment [6] (setting [8]), 99% (active); in experiment [6] (at 50.0 µM), 95.4% (active).
Regarding `CCCCCN(CCC)CCCCCCCCCN1CCCc2cc(OC)ccc21`, the growth inhibition in experiment [1] (setting [7]) was -8%; in experiment [1] (setting [8]) it was -2%; in experiment [1] (at 50.0 µM), 97.3% (active); in experiment [2] (setting [7]) it was -6%; in experiment [2] (setting [8]), -7%; in experiment [2] (at 50.0 µM) it was 97.7% (active). The growth inhibition in experiment [3] (setting [7]) is 2%; in experiment [3] (setting [8]), 2%; in experiment [3] (at 50.0 µM), 62.9%; in experiment [4] (setting [7]) it was -7%; in experiment [4] (setting [8]), -10%; in experiment [4] (at 50.0 µM), 97% (active). In addition, the growth inhibition in experiment [5] (setting [7]) is -4%; in experiment [5] (setting [8]), -3%; in experiment [5] (at 50.0 µM) it was 91% (active); in experiment [6] (setting [7]), -5%; in experiment [6] (setting [8]), -5%; in experiment [6] (at 50.0 µM), 98% (active).
`CCC(=S)N(C)O`: the growth inhibition in experiment [1] (setting [7]) was 95% (active); in experiment [1] (setting [8]) it was 96% (active); in experiment [1] (at 50.0 µM), 66.5%; in experiment [2] (setting [7]), 99% (active); in experiment [2] (setting [8]), 98% (active); in experiment [2] (at 50.0 µM), 50.9%. Further, the growth inhibition in experiment [3] (setting [7]) was 100% (active); in experiment [3] (setting [8]), 98% (active); in experiment [3] (at 50.0 µM) it was 69%; in experiment [4] (setting [7]), 98% (active); in experiment [4] (setting [8]) it was 91% (active); in experiment [4] (at 50.0 µM), 45.1%. Also, the growth inhibition was 100% (active) in experiment [5] (setting [7]); 97% (active) in experiment [5] (setting [8]); 52% in experiment [5] (at 50.0 µM); 98% (active) in experiment [6] (setting [7]); 97% (active) in experiment [6] (setting [8]); 86.2% (active) in experiment [6] (at 50.0 µM).
In the case of `NC(CSSCC(N)=NCCCCCSC12CC3CC(CC(C3)C1)C2)=NCCCCCSC12CC3CC(CC(C3)C1)C2`, the growth inhibition in experiment [1] (setting [7]) was -2%; in experiment [1] (setting [8]) it was 22%; in experiment [1] (at 50.0 µM) it was 99.2% (active); in experiment [2] (setting [7]), 1%; in experiment [2] (setting [8]), 11%; in experiment [2] (at 50.0 µM), 99.6% (active). Moreover, the growth inhibition in experiment [3] (setting [7]) was 1%; in experiment [3] (setting [8]), 12%; in experiment [3] (at 50.0 µM), 99.5% (active); in experiment [4] (setting [7]) it was 3%; in experiment [4] (setting [8]), 2%; in experiment [4] (at 50.0 µM) it was 98.8% (active). Also, the growth inhibition in experiment [5] (setting [7]) was 5%; in experiment [5] (setting [8]), 15%; in experiment [5] (at 50.0 µM), 98.7% (active); in experiment [6] (setting [7]) it was 0%; in experiment [6] (setting [8]) it was 16%; in experiment [6] (at 50.0 µM) it was 99.3% (active).
Consider `OC1C2CCC1C1C3C=CC(C3)C21` (stereo not given), for which the growth inhibition in experiment [1] (setting [7]) was 1%; in experiment [1] (setting [8]), 91% (active); in experiment [1] (at 50.0 µM), 84.8% (active); in experiment [2] (setting [7]) it was 5%; in experiment [2] (setting [8]) it was 93% (active); in experiment [2] (at 50.0 µM), 62.2%. Moreover, the growth inhibition was 11% in experiment [3] (setting [7]); 88% (active) in experiment [3] (setting [8]); 42.4% in experiment [3] (at 50.0 µM); -3% in experiment [4] (setting [7]); 38% in experiment [4] (setting [8]); 70.2% (active) in experiment [4] (at 50.0 µM). Besides, the growth inhibition in experiment [5] (setting [7]) is 11%; in experiment [5] (setting [8]) it was 85% (active); in experiment [5] (at 50.0 µM), 52.1%; in experiment [6] (setting [7]), -1%; in experiment [6] (setting [8]), 94% (active); in experiment [6] (at 50.0 µM), 83% (active).
Consider `CN(C)CCC(=O)N1C/C(=C\c2ccc(Cl)c(Cl)c2)C(=O)/C(=C/c2ccc(Cl)c(Cl)c2)C1`, for which the growth inhibition in experiment [1] (setting [7]) is 98% (active); in experiment [1] (setting [8]), 97% (active); in experiment [1] (at 50.0 µM), 91.7% (active); in experiment [2] (setting [7]), 99% (active); in experiment [2] (setting [8]), 98% (active); in experiment [2] (at 50.0 µM), 89.8% (active). In addition, the growth inhibition in experiment [3] (setting [7]) is 99% (active); in experiment [3] (setting [8]) it was 97% (active); in experiment [3] (at 50.0 µM), 88.2% (active); in experiment [4] (setting [7]) it was 98% (active); in experiment [4] (setting [8]), 98% (active); in experiment [4] (at 50.0 µM) it was 90% (active). For the same compound, the growth inhibition was 99% (active) in experiment [5] (setting [7]); 98% (active) in experiment [5] (setting [8]); 91.3% (active) in experiment [5] (at 50.0 µM); 99% (active) in experiment [6] (setting [7]); 97% (active) in experiment [6] (setting [8]); 88.9% (active) in experiment [6] (at 50.0 µM).
In the case of `c1ccc(-c2n[nH]c3c4ccccc4c4ccccc4c23)cc1`, the growth inhibition is 19% in experiment [1] (setting [7]); 92% (active) in experiment [1] (setting [8]); 93.8% (active) in experiment [1] (at 50.0 µM); 16% in experiment [2] (setting [7]); 98% (active) in experiment [2] (setting [8]); 95% (active) in experiment [2] (at 50.0 µM). The growth inhibition in experiment [3] (setting [7]) is 34%; in experiment [3] (setting [8]) it was 97% (active); in experiment [3] (at 50.0 µM) it was 94.2% (active); in experiment [4] (setting [7]), 5%; in experiment [4] (setting [8]), 94% (active); in experiment [4] (at 50.0 µM), 93.4% (active). Besides, the growth inhibition in experiment [5] (setting [7]) was 13%; in experiment [5] (setting [8]), 95% (active); in experiment [5] (at 50.0 µM), 95% (active); in experiment [6] (setting [7]), 62%; in experiment [6] (setting [8]), 96% (active); in experiment [6] (at 50.0 µM), 95% (active).
